Common to all, as to test: NCI-60 one-dose screen, 48 h (100 = growth as untreated, 0 = no growth, -100 = all killed)
The subject of one test is NCI-H226 lung. As to conditions: 10 µM.
A further test has as its system NCI-H322M lung. Conditions: 10 µM.
The next test has as its system HOP-62 NSCLC. Conditions: 10 µM.
A further test deals with NCI-H460 lung. Conditions: 10 µM.
A further test concerns NCI-H522 lung. As to conditions: 10 µM.
Another test has as its system COLO 205 colon. As to conditions: 10 µM.
A further test deals with DU-145 prostate. Conditions: 10 µM.
The next test deals with SF-268 CNS. As to conditions: 10 µM.
In another test the test system is SF-295 CNS. Conditions: 10 µM.
For another test, the system named is SF-539 CNS. Conditions: 10 µM.
In the next test the test system is UACC-257 melanoma. Conditions: 10 µM.
A further test deals with M14 melanoma. As to conditions: 10 µM.
The test system of a further test is HCT-15 colon. As to conditions: 10 µM.
The subject of the next test is HT29 colon. As to conditions: 10 µM.
A further test concerns SNB-19 CNS. As to conditions: 10 µM.
In the next test the test system is U251 CNS. As to conditions: 10 µM.
For another test, the system named is SK-MEL-5 melanoma. As to conditions: 10 µM.
A further test relates to UACC-62 melanoma. As to conditions: 10 µM.
A further test relates to SK-MEL-2 melanoma. Conditions: 10 µM.
A further test has as its system HL-60(TB) leukemia. As to conditions: 10 µM unless noted.

About 83,000 compounds went through this panel and 20% of them were active in at least one assay; those are over-represented in the sample as a whole.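 Growth was measured after 48 h exposure to one concentration of compound in 96-well plates. Values under 10 count as active.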 Unmarked numbers belong to inactive results. Active and inactive are the calls of the source.

Regarding `CC[C@]12C=CCN3CC[C@@]4(c5ccc(OC)cc5N(C)[C@H]4[C@@](O)(C(=O)OC)[C@@H]1OC(=O)CCCC[P+](c1ccc(C)cc1)(c1ccc(C)cc1)c1ccc(C)cc1)[C@@H]32`, the growth is -78.6% (active) in the test with NCI-H226 lung; -97.6% (active) in the test with NCI-H322M lung; -84% (active) in the test with HOP-62 NSCLC; -86.6% (active) with NCI-H460 lung; -82.7% (active) with NCI-H522 lung; -64.1% (active) in the test on COLO 205 colon. Further, the growth with DU-145 prostate is -84.5% (active); in the test on SF-268 CNS, -61.1% (active); with SF-295 CNS, -91.8% (active); with SF-539 CNS, -98.7% (active); with UACC-257 melanoma, -95% (active); in the test on M14 melanoma, -88.3% (active). Besides, the growth in the test with HCT-15 colon was -90.1% (active); in the test on HT29 colon, -81.8% (active); in the test on SNB-19 CNS it was -96.5% (active); in the test on U251 CNS, -93.6% (active); in the test with SK-MEL-5 melanoma, -98.5% (active); in the test on UACC-62 melanoma it was -97.4% (active). Further, the growth in the test on SK-MEL-2 melanoma was -87.3% (active); in the test on HL-60(TB) leukemia, -42.2% (active).

As to `CC[C@]12C=CCN3CC[C@@]4(c5ccc(OC)cc5N(C)[C@H]4[C@@](O)(C(=O)OC)[C@@H]1OC(=O)CCC[P+](c1ccc(F)cc1)(c1ccc(F)cc1)c1ccc(F)cc1)[C@@H]32`, the growth is 46.9% in the test on NCI-H226 lung; 65.2% in the test with NCI-H322M lung; 64% in the test on HOP-62 NSCLC; 30.9% in the test with NCI-H460 lung; -17.7% (active) in the test with NCI-H522 lung; -19% (active) in the test on COLO 205 colon. The growth with DU-145 prostate is 47.7%; in the test on SF-268 CNS, 42.3%; in the test on SF-295 CNS, 85%; in the test with SF-539 CNS, 24.2%; in the test with UACC-257 melanoma, -34.3% (active); with M14 melanoma, 21.5%. Also, the growth in the test with HCT-15 colon is 99.6%; with HT29 colon it was 15.7%; with SNB-19 CNS, 13.8%; in the test on U251 CNS it was 18.5%; in the test on SK-MEL-5 melanoma, -38.3% (active); in the test with UACC-62 melanoma, -59.5% (active). Besides, the growth with SK-MEL-2 melanoma is -46.9% (active); with HL-60(TB) leukemia, -22.9% (active).

Consider `CC[C@]12C=CCN3CC[C@@]4(c5ccc(OC)cc5N(C)[C@H]4[C@@](O)(C(=O)OC)[C@@H]1OC(=O)CCC[P+](C1CCCCC1)(C1CCCCC1)C1CCCCC1)[C@@H]32`, for which the growth was -20% (active) in the test with NCI-H226 lung; 24.5% with NCI-H322M lung; 4.26% (active) in the test with HOP-62 NSCLC; 4.64% (active) with NCI-H460 lung; -82.2% (active) with NCI-H522 lung; -63.6% (active) with COLO 205 colon. For the same compound, the growth with DU-145 prostate is 15.7%; in the test with SF-268 CNS it was -54.1% (active); with SF-295 CNS, -13.5% (active); in the test with SF-539 CNS it was -86.5% (active); with UACC-257 melanoma it was -80.9% (active); with M14 melanoma it was -78% (active). Also, the growth in the test on HCT-15 colon is 76.6%; in the test on HT29 colon, -56.7% (active); in the test on SNB-19 CNS it was -60% (active); with U251 CNS it was -82.5% (active); in the test on SK-MEL-5 melanoma it was -98.4% (active); in the test on UACC-62 melanoma it was -97.3% (active). In addition, the growth was -84.9% (active) in the test on SK-MEL-2 melanoma and -37.1% (active) with HL-60(TB) leukemia.

For the compound `CC1=C(CCC=NNC(N)=O)C2=C(C)C3(CC3)[C@@](C)(O)C(=O)C2=C1`, the growth was -71.7% (active) with NCI-H226 lung; -13% (active) in the test with NCI-H322M lung; -78.8% (active) in the test on HOP-62 NSCLC; -24.8% (active) in the test on NCI-H460 lung; -90.4% (active) in the test on NCI-H522 lung; -91.4% (active) in the test on COLO 205 colon. Further, the growth with DU-145 prostate is -29.2% (active); with SF-268 CNS, -31.4% (active); in the test with SF-295 CNS, 1.93% (active); in the test with SF-539 CNS, -99.1% (active); in the test with UACC-257 melanoma, -76.1% (active); in the test with M14 melanoma it was -35.8% (active). Besides, the growth in the test with HCT-15 colon is -49.2% (active); in the test on HT29 colon, -31% (active); in the test with SNB-19 CNS, -38.6% (active); with U251 CNS, -77.4% (active); with SK-MEL-5 melanoma, -100% (active); in the test on UACC-62 melanoma, -88.1% (active). In addition, the growth with SK-MEL-2 melanoma is -76.9% (active).

For `CC1=C2C(=C[C@@](C)(COP(=O)(Oc3ccccc3)Oc3ccccc3)[C@@H]2O)C(=O)[C@@](C)(O)C12CC2`, the growth with NCI-H226 lung was -63.9% (active); in the test on NCI-H322M lung, -59.5% (active); in the test with HOP-62 NSCLC it was -88.4% (active); with NCI-H460 lung, -35.4% (active); in the test with NCI-H522 lung it was -93.4% (active); with COLO 205 colon it was -95.8% (active). In addition, the growth in the test with DU-145 prostate is -96.3% (active); in the test with SF-268 CNS it was -74.3% (active); in the test on SF-295 CNS, -59% (active); in the test on SF-539 CNS, -99.1% (active); in the test with UACC-257 melanoma it was -41.2% (active); with M14 melanoma it was -22.9% (active). The growth is -32.5% (active) in the test with HCT-15 colon; -57.3% (active) with HT29 colon; -17.5% (active) with SNB-19 CNS; -43.4% (active) in the test with U251 CNS; -99.2% (active) in the test on SK-MEL-5 melanoma; -87.7% (active) in the test on UACC-62 melanoma. For the same compound, the growth in the test on SK-MEL-2 melanoma is -83.9% (active).

With `CC1=C(C=O)C2=C(C)C3(CC3)[C@@](C)(O)C(=O)C2=C1`, the growth in the test on NCI-H226 lung was 45.9%; with NCI-H322M lung, 67.2%; in the test on HOP-62 NSCLC it was 37.5%; in the test with NCI-H460 lung, 2.24% (active); in the test on NCI-H522 lung, -76.5% (active); in the test on COLO 205 colon, 30.4%. The growth in the test with DU-145 prostate is 8.41% (active); in the test with SF-268 CNS, 36.2%; with SF-295 CNS it was 70.5%; in the test with SF-539 CNS, -47.8% (active); in the test with UACC-257 melanoma, 73.8%; in the test on M14 melanoma it was 13.6%. In addition, the growth was -29.3% (active) in the test on HCT-15 colon; 15.8% with HT29 colon; 54.5% in the test with SNB-19 CNS; -43.9% (active) in the test on U251 CNS; -91.5% (active) in the test with SK-MEL-5 melanoma; 49.3% in the test on UACC-62 melanoma. Also, in the test on SK-MEL-2 melanoma, the growth is 8.32% (active).

On to `O=C(/C=C/c1ccc(F)cc1)c1nc2ccccc2n1Cc1ccc(F)cc1`, for which the growth is -35.7% (active) with NCI-H226 lung; 40.5% with NCI-H322M lung; -1.76% (active) in the test with HOP-62 NSCLC; 6.65% (active) in the test on NCI-H460 lung; 44.1% in the test on NCI-H522 lung; -32% (active) with COLO 205 colon. Further, the growth in the test on DU-145 prostate was 18.4%; in the test on SF-268 CNS, 16.2%; in the test on SF-295 CNS it was -10.9% (active); with SF-539 CNS it was -63.5% (active); with UACC-257 melanoma, 25.6%; in the test with M14 melanoma it was -3.51% (active). In addition, the growth in the test with HCT-15 colon is -61% (active); in the test with HT29 colon it was -30.5% (active); in the test with SNB-19 CNS, 13.8%; in the test on U251 CNS, -56.3% (active); with SK-MEL-5 melanoma it was 21.1%; with UACC-62 melanoma, -41.7% (active). The growth is 21.3% in the test with SK-MEL-2 melanoma and 6.99% (active) with HL-60(TB) leukemia.

For the compound `O=C(/C=C/c1ccc(Cl)cc1)c1nc2ccccc2n1Cc1ccc(Br)cc1`, the growth was 57.4% in the test on NCI-H226 lung; 78.8% in the test with NCI-H322M lung; 65.5% with HOP-62 NSCLC; 58.1% with NCI-H460 lung; 76% in the test with NCI-H522 lung; 93.6% in the test on COLO 205 colon. In addition, the growth in the test with DU-145 prostate was 66.1%; in the test with SF-268 CNS it was 75.3%; in the test on SF-295 CNS, 73.3%; with SF-539 CNS, 43.8%; in the test with UACC-257 melanoma, 71%; in the test on M14 melanoma, 65.4%. Also, the growth in the test with HCT-15 colon is 21.4%; with HT29 colon it was 38.1%; in the test with SNB-19 CNS, 65.9%; in the test on U251 CNS, 34.4%; with SK-MEL-5 melanoma, 85%; with UACC-62 melanoma, 48.6%. The growth is 83.3% with SK-MEL-2 melanoma and 35.8% in the test on HL-60(TB) leukemia.

(Values after PubChem BioAssay (NCI).)
